# High-throughput results: PubChem BioAssay, National Center for Advancing Translational Sciences (NCATS)
# The entries come from a sample that favours hits as a whole.
# TbPYK inhibitor: blocks Trypanosoma brucei pyruvate kinase | Potency, µM (series often up to 76.8 µM), inactives show top-dose activity, negative = inhibition, most hits filed as inhibitors | Q57TT1 | TbPYK enzyme, Kinase-Glo Plus ATP luminescence, 45 min | AID 624173 | 0.12% of 410,000 active; note: potency is the fitted concentration of half-maximal effect; % is set by controls: 0 for no effect and ±100 for the full control effect; nearly all actives have a fitted effect of over 50% in size
#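 TbPYK + substrate in 50 mM TEA pH 7.2, 100 mM KCl, 10 mM MgCl2, 0.05% BSA, 0.01% Tween-20; cpd pinned; ADP 130 uM final; 45 min RT; Kinase-Glo Plus 10 min; luminescence endpoint.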
# Shiga inhibitor: blocks Shiga toxin action in Vero cells; Vero cells, Shiga toxin protein synthesis inhibition reporter; inhibition, % at 38.7 µM; 9.2% of 290,000 active; AID 2315; in the data active = inhibition mostly above about 28%, no sharp cut-off; inactive = mostly below about 43%; note: 0% is about no effect
# LmPK inh: blocks Leishmania mexicana pyruvate kinase activity; Q27686; purified LmPK, Kinase-Glo ATP luminescence, 1 h; Potency, µM (top dose mostly 57.5 µM), inactives show at the top dose activity change, negative = inhibition, actives largely listed as inhibitors; 0.37% of 290,000 active; AID 1721; note: potency is the fitted concentration of half-maximal effect; % is set by controls: 0 for no effect and ±100 for the full control effect
# Target sequence (Q27686 whole entry, looked up): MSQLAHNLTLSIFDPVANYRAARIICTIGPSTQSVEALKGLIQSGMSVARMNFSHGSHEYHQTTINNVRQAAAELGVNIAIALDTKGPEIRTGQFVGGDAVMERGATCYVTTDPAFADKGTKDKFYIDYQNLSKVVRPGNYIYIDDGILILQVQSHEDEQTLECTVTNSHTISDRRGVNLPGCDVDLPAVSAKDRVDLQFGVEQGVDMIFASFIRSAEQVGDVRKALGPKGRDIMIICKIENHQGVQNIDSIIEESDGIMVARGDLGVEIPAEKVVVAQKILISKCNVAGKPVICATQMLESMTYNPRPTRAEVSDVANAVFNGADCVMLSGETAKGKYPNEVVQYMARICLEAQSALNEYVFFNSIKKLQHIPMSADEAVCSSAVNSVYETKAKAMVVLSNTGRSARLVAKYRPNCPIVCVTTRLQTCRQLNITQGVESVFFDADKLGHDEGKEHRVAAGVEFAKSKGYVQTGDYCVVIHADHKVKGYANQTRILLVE
#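 Purified LmPK (0.1 nM) with 0.5 mM PEP and 0.1 mM ADP in imidazole buffer pH 7.2 with MgCl2/KCl, 1 h at room temperature. ATP formed was read by luciferase luminescence and normalized to no-enzyme and uninhibited controls.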
# FBPA Giardia inh: Giardia lamblia aldolase inhibition | A8B2U2 | purified Giardia FBPA | Potency, µM (titrated, usually from 59.6 µM), for the others: at the highest dose activity, negative = inhibition, most hits filed as inhibitors | 0.71% of 290,000 active; note: potency is the fitted concentration of half-maximal effect; % is set by controls: 0 for no effect and ±100 for the full control effect; nearly all actives have a fitted effect of over 55% in size
#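 40 nM FBPA preincubated 10 min at RT with compound (up to 57.5 uM final), then substrate plus GAPDH/TPI/NAD/arsenate coupling and diaphorase/resazurin added. Fluorescence read after 20 min at RT, 525/598 nm.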
# Cycloheximide cs: affects cycloheximide protein synthesis inhibition readout, counter-screen; cell reporter, cycloheximide protein synthesis inhibition counterscreen; AID 2314; 12% of 300,000 active; max response, %; in the data active = max response mostly above about 13%, no sharp cut-off; inactive = mostly below about 14%; note: read at 38.3 µM for the half of the compounds with a filed dose; 0% is about no effect
# RE007 growth inh: less growth of the S. pombe RE007 Vpr strain. Potency, µM (highest dose often 92.2 µM), inactives show at the highest dose activity change, negative = less growth, actives largely listed as inhibitors. 0.21% of 360,000 active. S. pombe RE007 Vpr strain, BacTiter-Glo ATP luminescence, 24 h; active = well fitted falling curve with a large enough effect; inconclusive = small, poorly fitted or top-dose-only effect; inactive = no such curve, though single readings can be large or run the other way; note: potency is the fitted concentration of half-maximal effect; % is set by controls: 0 for no effect and ±100 for the full control effect; nearly all actives have a fitted effect of over 50% in size
#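 Fission yeast RE007 carrying one integrated HIV-1 vpr copy, seeded at OD 0.01 in PMG+AL medium with 23 nL pinned compound. Grown 24 h at 30 degrees; viability read by BacTiter-Glo luminescence after 5 min.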
# Numbers without * were called inactive; ? = inconclusive; / = no result given; + = active, no number; [ ] = another dose, or the depositor's remark. Unless noted, calls come from the whole dose curve; as a rule, active = well fitted curve in the direction sought with a large enough effect; inconclusive = small, poorly fitted or top-dose-only effect, or another doubt; inactive = no such curve, though single readings can be large; an effect the other way counts as inactive or inconclusive.
SMILES,TbPYK inhibitor,Shiga inhibitor,LmPK inh,FBPA Giardia inh,Cycloheximide cs,RE007 growth inh
CCOc1ccc(-c2nnc(SCc3nnc(-c4ccccc4)o3)n2-c2ccccc2F)cc1,-26%,52,8%,-25%,20*,8%
CCCN1CCC(=O)N([C@H](CSc2ccccc2)CC(C)C)CC1,-3%,42*,3%,2%,45*,0%
CC(C)(C)NC(=O)c1ccccc1-c1nc2ccccc2s1,2%,21,10%,5%,-2,0%
COC(=O)[C@H]1O[C@@H](c2cc(OC)c(C)c(OC)c2OCc2ccccc2)[C@H](C)[C@H]2O[C@@]12C,/,/,/,-2%,/,/
O=C(Cn1cccc1C(=O)c1ccccc1)NCc1ccccc1,-4%,22,7%,1%,9,-16%
CN1CCc2sc(NC(=O)Cc3ccccc3)c(C(=O)Nc3ccc(Cl)cc3)c2C1,/,4,/,/,-3,/
NS(=O)(=O)c1c(Sc2ccccc2C(=O)O)ccc2ccccc12,-3%,/,-1%,8%,30*,-1%
O=C(Oc1ccc(-c2cnc3ccccc3n2)cc1)c1ccc(Br)o1,4%,45,-2%,-2%,24,-8%
COc1ccc(C)cc1NC(=O)Nc1ccc(C(=O)N2CCCC2)cc1,-5%,48*,-29%,/,14*,-23%
Cc1ccccc1-c1nc(-c2ccc(NC(=O)c3cccs3)cc2)no1,5%,82*,-11%,4%,46*,17%
Cc1ccc(Nc2ncnc3c2nc2n3CCCC2)c(Br)c1,-2%,/,/,/,/,/
O=C(NCCc1ccc(Cl)cc1)C(=O)NCC(c1ccco1)S(=O)(=O)c1ccc(Cl)cc1 (configuration not stated),-2%,/,/,/,/,/
CCn1cc(C(=O)N2CCN(c3ccccc3)CC2)c(=O)c2cc(S(=O)(=O)N(C)C3CCCCC3)ccc21,2%,/,/,/,/,/
Cc1cccc(-c2nsc(SCC(=O)NCc3ccco3)n2)c1,-5%,9,4%,-3%,23*,5%
CCCCNC(=O)C1CCN(c2nc3ccc(C)cc3[nH]2)CC1,-8%[15.4 µM],/,/,/,/,/
C=CCn1c(COc2ccccc2)nc2ccccc21,-4%,44*,-2%,27%,29*,-9%
COc1ccc(C(=O)NCCSc2ccccc2)cc1OC,?,64*,2%,4%,33*,24%
CCOCCCn1c(SCC(=O)Nc2ccc(F)cc2)nc2c(sc3ccccc32)c1=O,-3%,/,/,/,/,/
O=C(c1cc(-c2ccco2)nn1-c1cccc(Cl)c1)N1CCCCC1,10µM*,-2,-25%,2%,-1,16%
COc1cccc(NC(=O)CN(C)S(=O)(=O)c2cccs2)c1,-6%,/,/,/,/,/
COc1ccc(OC)c(C(c2nnnn2Cc2ccco2)N2CCN(C)CC2)c1 (configuration not stated),4%,3,-3%,-15%,-3,8%
COc1cc(NC(=O)c2cccc(Cl)c2)ccc1NC(=O)c1cccs1,4%,98,-3%,-10%,16*,-7%
Cc1ccc2cc3cc(C(=O)N4CCC5(CC4)OCCO5)oc3nc2c1,2%,11,-3%,7%,10,-4%
COc1ccc(CNC(=O)C2CC(c3ccccc3[N+](=O)[O-])=NO2)cc1 (configuration not stated),3%,65*,-4%,3%,29*,0%
COc1cc2c(cc1NC(=O)COC(=O)Cn1cnc3ccccc31)oc1ccccc12,0%,79*,5%,-1%,36*,15%
SMILES,TbPYK inhibitor,Shiga inhibitor,LmPK inh,FBPA Giardia inh,Cycloheximide cs,RE007 growth inh
COc1ccc(C(=O)CSc2nnc3ccccn23)cc1OC,0%,45,0%,9%,22*,17%
Cc1cccc(OCC(=O)Nc2cccc(OCc3cc(=O)n4cccc(C)c4n3)c2)c1,-5%,/,/,/,/,/
Cc1cccc(/C=N/NC(=O)c2ccc(NC(=O)c3ccc(Cl)cc3)cc2)n1,5%,5,1%,?,11*,1%
CC(=O)c1cnc2cc(-c3ccccc3)nn2c1C,-7%,57*,-2%,-2%,43*,-7%
NCCCC[C@H](NC(=O)[C@@H]1CCCN1C(=O)[C@@H]1CSSC[C@H](NC(=O)CNC(=O)CNC(=O)CN)C(=O)N[C@@H](Cc2ccc(O)cc2)C(=O)N[C@@H](Cc2ccccc2)C(=O)N[C@@H](CCC(N)=O)C(=O)N[C@@H](CC(N)=O)C(=O)N1)C(=O)NCC(N)=O,-6%,/,/,/,/,/
CCOc1ccc(Nc2nc3c(S(=O)(=O)c4ccc(CC)cc4)nnn3c3ccc(Cl)cc23)cc1,0%,/,/,/,/,/
OCc1nc2ccccc2n1CCCc1ccccc1,1%,/,/,/,/,-4%
CC(=O)NCCOc1cccc2cccnc12,3%,-23,1%,-11%,-1,-1%
C/C=C/c1ccc(OCC(=O)Nc2ccncc2)c(OC)c1,-2%,39*,7%,0%,21*,-24%
CCCCCC(O)c1ccc([C@H]2CCC(=O)[C@@H]2CCCCCCC(=O)O)cc1 (some centres not stated),/,18,/,24%,-7,/
Cc1ccc(C2c3c(oc4ccc(Cl)cc4c3=O)C(=O)N2CCCN2CCOCC2)o1 (configuration not stated),/,17,2%,-14%,9.5*,/
CCOc1ccc(NC(=O)CN(c2ccc(C)cc2)S(=O)(=O)c2cccs2)cc1,1%,/,/,/,/,/
Cc1ccsc1C(=O)N/N=C/C=C/c1ccccc1[N+](=O)[O-],-1%,117*,2%,-1%,30*,-17%
O=C(c1ccccc1)N1CCN(c2nc3ccc([N+](=O)[O-])cc3s2)CC1,-9%,10,6%,3%,4,-13%
O=C(O)c1cccc2c1-c1ccccc1/C2=N\Nc1ccccc1,-1%,116*,5%,7%,50*,9%
COCCCNC(=O)CCc1nnc(Cc2ccc(-c3ccccc3)cc2)o1,-1%,1,-2%,0%,0,19%
O=C(Nc1cnc2sccn2c1=O)c1ccccc1Cl,-8%,65,?,1%,40*,-10%
Cc1ccccc1C(=O)N(Cc1sccc1C)C1CCS(=O)(=O)C1 (configuration not stated),-4%,/,/,/,/,/
Cn1nnc2c(N3CCN(c4ccc(F)cc4)CC3)ncnc21,-2%,/,/,/,/,/
O=C(Cc1cccs1)Nc1nc2c(ccc3ccccc32)s1,1%,86*,-10%,-23%,34*,-10%
NNC(=O)COc1cccc2cccnc12,1%,-9,1%,6%,-3,4%
Cc1ccc(-c2nc(N=Nc3ccc(O)cc3)n[nH]2)cc1,7%,105*,-2%,-10%,49*,2%
CCN1C(=O)[C@H]2[C@H]3[C@H](O)[C@H](O)C/C(=N/NC(=O)OCc4ccc(OC)cc4)[C@@H]3CC[C@@H]2C1=O,/,/,/,3%[12.9 µM],/,/
COc1ccc(/C=N/OCC(=O)NC(c2ccccc2)c2ccccc2)cc1OC,-3%,2,1%,-4%,10,22%
Clc1cccc(CSc2ncn(-c3ccccc3)n2)c1,1%,35*,6%,-10%,23*,-11%
Cc1c(C(=O)NC2=NCCS2)oc2ccccc12,-16%,56*,?,-11%,33*,-8%
